# A number with no mark means an inactive call. Results filed as inconclusive are left out. Where a call stands in place of a potency, no number is given. The source made the active and inactive calls. Unless noted, the call rests on the fitted dose curve.
# How the values were obtained:
# [1] = Nuclear factor erythroid 2-related factor 2/antioxidant responsive element (Nrf2/ARE) small molecule agonists: qHTS cell viability counter screen in human keratinocytes (AID 1919968; active means well fitted curve in the direction sought with a large enough effect in the repeat runs; an effect the other way counts as inactive or inconclusive; further: nearly all actives have a fitted effect of over 55% in size)
# In short: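 Cells of the KeratinoSens line were plated at 1,500 per well and left for 5 h before compound transfer from DMSO stocks. After a 23 h incubation (37 C, 5% CO2), CellTiter-Fluor was added. Signal was taken as fluorescence intensity 1 h later.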
# [2] = Nuclear factor erythroid 2-related factor 2/antioxidant responsive element (Nrf2/ARE) small molecule agonists: luciferase reporter gene qHTS assay in human keratinocytes (AID 1919969); further: nearly all actives have a fitted effect of over 35% in size; further: potency means the concentration at half of the fitted maximal effect
# [3] = biological target: Gonadotropin-releasing hormone receptor (Homo sapiens) (UniProt P30968); experiment: Human gonadotropin-releasing hormone receptor (GnRHR) small molecule agonists, calcium flux assay in GnRHR-HEK293 cells (AID 1920063); further: nearly all actives have a fitted effect of over 35% in size
# In short: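 Compounds dissolved in DMSO are pin-transferred onto dye-loaded GnRHR-HEK293 cells, which were seeded 18 h before at 37 C/5% CO2. Calcium signal is read as fluorescence intensity at 1 s intervals for 3 min.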
# [4] = biological target: KiSS-1 receptor (Homo sapiens) (UniProt Q969F8); experiment: Human kisspeptin (KISS1R) small molecule agonists, calcium flux assay in KISS1R-HEK293 cells (AID 1920064; active means well fitted curve in the direction sought with a large enough effect in the repeat runs; an effect the other way counts as inactive or inconclusive)
# In short: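 Cell line: HEK293, stable human KISS1R. Dye loading 1 h at 37 C after 18 h culture. Read: kinetic fluorescence, 480/540 nm, 3 min at 1 s intervals.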
# [5] = G protein-coupled receptor (GPCR) small molecule agonists, calcium flux assay: HEK293 wild type cell line counter screen (AID 1920065)
# In short: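 Tox21 10K compounds, 15 concentrations each in triplicate, pin-transferred in DMSO onto dye-loaded cells; kinetic read at 480/540 nm for 3 min, 1 s intervals.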
# [6] = p53 small molecule agonists, cell-based qHTS assay with rat liver microsomes (AID 1963578)
# In short: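 Agonist mode in p53RE-bla reporter cells, with compounds co-incubated 16 h at 37 C alongside 0.5 mg/mL rat liver microsomes and 0.5 mg/mL NADPH (final), followed by a 2 h LiveBLAzer detection step.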
# [7] = p53 small molecule agonists, cell-based qHTS assay with human liver microsomes: qHTS cell viability counter screen (AID 1963579); further: nearly all actives have a fitted effect of over 45% in size
# In short: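 Metabolically activated exposure: compounds, human liver microsomes and NADPH (0.5 mg/mL final apiece) were added to p53RE-bla cells seeded 5 h earlier, left 16 h at 37 C, and then assessed for viability by CellTiter-Glo luminescence.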
# [8] = p53 small molecule agonists, cell-based qHTS assay with rat liver microsomes: qHTS cell viability counter screen (AID 1963580); further: nearly all actives have a fitted effect of over 45% in size
# In short: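 Cytotoxicity counter screen: intracellular ATP measured by CellTiter-Glo luminescence in the same wells as the beta-lactamase reporter read, on HCT-116 p53RE-bla cells exposed 16 h at 37 C to compounds with rat liver microsomes and NADPH, each 0.5 mg/mL final.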
# [9] = p53 small molecule agonists, cell-based qHTS assay: qHTS cell viability counter screen (AID 1963581); further: nearly all actives have a fitted effect of over 45% in size
# In short: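 ATP content measured by luminescence in HCT-116 p53RE-bla cells treated 16 h at 37 C, same wells as the reporter screen.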
# [10] = p53 small molecule agonists, cell-based qHTS assay (AID 1963582; active means well fitted activation curve with a large enough effect in the signal ratio in the repeat runs, not every such curve was filed as active; the % refers to the signal ratio)
# In short: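 16 h compound exposure (37 C) of p53 response element–bla cells, preceded by 5 h recovery at 37 C/5% CO2; read-out via LiveBLAzer B/G FRET substrate, 2 h RT, fluorescence intensity.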
# [11] = biological target: 5-hydroxytryptamine receptor 2A (Homo sapiens) (UniProt P28223); experiment: 5-hydroxytryptamine receptor 2A (HTR2A) small molecule antagonists, cell-based qHTS assay (AID 1963586); further: nearly all actives have a fitted effect of over 45% in size
# In short: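 CHO cells stably expressing human HTR2A were plated for 18 h at 37 C, then loaded with calcium dye for 1 h. Compounds were preincubated 5 min at room temperature before DOI (4 nM solution) was added. Kinetic fluorescence was read for 3 min.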
# [12] = biological target: 5-hydroxytryptamine receptor 2A (Homo sapiens) (UniProt P28223); experiment: 5-hydroxytryptamine receptor 2A (HTR2A) small molecule agonists, cell-based qHTS assay (AID 1963587); further: nearly all actives have a fitted effect of over 30% in size
# In short: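 CHO cells stably expressing human HTR2A, plated 18 h, loaded with calcium dye 1 h at 37 C. Agonist mode: compounds added and intracellular calcium fluorescence recorded kinetically for 2 min at 1 sec intervals.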
# [13] = biological target: Muscarinic acetylcholine receptor M1 (Homo sapiens) (UniProt P11229); experiment: Cholinergic receptor muscarinic 1 (CHRM1) small molecule antagonists, cell-based qHTS assay (AID 1963588); further: nearly all actives have a fitted effect of over 40% in size
# In short: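 Compounds were tested at 15 concentrations in three independent runs. Dye-loaded CHRM1-CHO cells were exposed 5 min at room temperature before stimulation by acetylcholine added at 50nM. Intracellular calcium was read kinetically on FDSS for 3 min.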
# [14] = biological target: Muscarinic acetylcholine receptor M1 (Homo sapiens) (UniProt P11229); experiment: Cholinergic receptor muscarinic 1 (CHRM1) small molecule agonists, cell-based qHTS assay (AID 1963589); further: nearly all actives have a fitted effect of over 35% in size
# In short: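 Homogeneous fluorescence calcium flux, agonist mode. Human M1-expressing CHO cells; compound dosed at 15 concentrations, three independent runs; signal sampled every 1 sec.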
# [15] = cAMP Responsive Elements (CRE) small molecule agonists, cell-based qHTS assay (AID 1963590)
# In short: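 HEK 293T cells stably bearing CRE-bla were plated at 2,000 cells per well and rested 18 h. Compounds, positive controls or DMSO were added for 3 h at 37 C. LiveBLAzer B/G substrate was then loaded for 2 h at room temperature.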
# [16] = cAMP Responsive Elements (CRE) small molecule antagonists, cell-based qHTS assay (AID 1963591; active means well fitted inhibition curve with a large enough effect in the signal ratio in the repeat runs, not every such curve was filed as active; the % refers to the signal ratio)
# In short: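 First, CRE-bla HEK293T cells settled 18 h at 37 C. Next, compound and 0.25 uM final NKH477 were applied for 3 h. Last, LiveBLAzer B/G substrate was loaded for 2 h at room temperature.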
# [17] = biological target: Beta-2 adrenergic receptor (Homo sapiens) (UniProt P07550); experiment: Adrenergic beta2 receptor (ADRB2) small molecule antagonists, cell-based qHTS assay (AID 1963592); further: series mostly up to about 92 µM; nearly all actives have a fitted effect of over 50% in size
# In short: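 Assay format: CHO-ADRB2 cells, 18-20hr seeding at 37C/5% CO2, then compound plus 1nM isoproterenol agonist mix for 0.5hr RT. Homogeneous time-resolved fluorescence cAMP detection after 1hr, expressed as 665/615 nm ratio.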
# [18] = biological target: D(2) dopamine receptor (Homo sapiens) (UniProt P14416); experiment: Dopamine D2 receptor (DRD2) small molecule agonists, cell-based qHTS assay (AID 1963594); further: nearly all actives have a fitted effect of over 35% in size
# In short: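 HEK293 cells stably expressing human DRD2, pre-treated with PDE inhibitor Ro20-1724 (0.1 mM final) and compound 10 min at room temperature, then stimulated with NKH477 (200nM […]) for 30 min. cAMP read by HTRF (665/620 nm).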
# [19] = biological target: D(2) dopamine receptor (Homo sapiens) (UniProt P14416); experiment: Dopamine D2 receptor (DRD2) small molecule antagonists, cell-based qHTS assay (AID 1963595; active means well fitted inhibition curve with a large enough effect in the signal ratio in the repeat runs, with a control signal flat; the % refers to the signal ratio)
# In short: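 In this cell-based antagonist screen, compounds act for 10 min at room temperature before a 30 min challenge with 12 nM quinpirole and 200 nM NKH477. cAMP is quantified by HTRF competition in DRD2-HEK293 cells containing 0.1 mM Ro20-1724.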
# [20] = biological target: Beta-2 adrenergic receptor (Homo sapiens) (UniProt P07550); experiment: Adrenergic beta2 receptor (ADRB2) small molecule agonists, cell-based qHTS assay (AID 1963593);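 further: CHO cells stably overexpressing human ADRB2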
# In short: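 CHO cells stably over-expressing ADRB2 were plated overnight at 37C, then dosed with compounds plus a stimulation mix containing 100uM IBMX and 25uM Ro-20-1724 for 0.5hr at room temperature. cAMP was measured by HTRF competition, 1hr.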
# D(2) dopamine receptor (Homo sapiens), sequence (P14416 whole entry, looked up): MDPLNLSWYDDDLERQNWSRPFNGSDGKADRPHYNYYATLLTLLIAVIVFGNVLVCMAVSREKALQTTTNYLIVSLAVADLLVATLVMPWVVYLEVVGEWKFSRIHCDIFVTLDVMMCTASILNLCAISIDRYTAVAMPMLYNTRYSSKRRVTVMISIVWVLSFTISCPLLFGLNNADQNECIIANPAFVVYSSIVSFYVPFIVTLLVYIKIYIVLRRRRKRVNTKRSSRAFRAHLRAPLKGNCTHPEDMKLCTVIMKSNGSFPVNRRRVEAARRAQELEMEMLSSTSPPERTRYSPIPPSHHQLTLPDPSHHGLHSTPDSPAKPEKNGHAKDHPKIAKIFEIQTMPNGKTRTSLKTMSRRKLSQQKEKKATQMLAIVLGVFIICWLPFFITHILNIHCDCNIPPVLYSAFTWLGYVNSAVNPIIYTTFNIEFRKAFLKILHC
# Muscarinic acetylcholine receptor M1 (Homo sapiens), sequence (P11229 whole entry, looked up): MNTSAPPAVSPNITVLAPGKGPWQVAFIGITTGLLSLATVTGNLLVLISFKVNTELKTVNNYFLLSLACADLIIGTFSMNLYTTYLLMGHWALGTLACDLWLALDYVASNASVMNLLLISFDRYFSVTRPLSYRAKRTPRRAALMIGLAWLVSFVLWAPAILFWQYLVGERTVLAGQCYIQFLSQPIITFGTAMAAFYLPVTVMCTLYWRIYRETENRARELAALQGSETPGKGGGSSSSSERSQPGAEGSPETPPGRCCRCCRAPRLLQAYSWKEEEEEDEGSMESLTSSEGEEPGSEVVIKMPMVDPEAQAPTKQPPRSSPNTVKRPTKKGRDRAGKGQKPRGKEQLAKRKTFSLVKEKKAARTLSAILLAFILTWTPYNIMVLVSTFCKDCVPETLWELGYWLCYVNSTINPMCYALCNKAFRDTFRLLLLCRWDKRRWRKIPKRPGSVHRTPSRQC
# Beta-2 adrenergic receptor (Homo sapiens), sequence (P07550 whole entry, looked up): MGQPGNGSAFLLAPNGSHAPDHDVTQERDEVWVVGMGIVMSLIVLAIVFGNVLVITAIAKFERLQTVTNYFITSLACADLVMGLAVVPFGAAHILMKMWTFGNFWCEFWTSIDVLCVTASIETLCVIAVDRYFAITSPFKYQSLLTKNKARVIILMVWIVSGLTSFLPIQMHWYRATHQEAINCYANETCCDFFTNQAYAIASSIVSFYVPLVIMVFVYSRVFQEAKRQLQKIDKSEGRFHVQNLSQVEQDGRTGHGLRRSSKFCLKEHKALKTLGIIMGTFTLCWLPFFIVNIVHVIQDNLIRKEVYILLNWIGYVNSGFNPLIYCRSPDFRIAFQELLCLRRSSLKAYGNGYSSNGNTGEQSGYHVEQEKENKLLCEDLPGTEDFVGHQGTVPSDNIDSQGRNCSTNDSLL
# KiSS-1 receptor (Homo sapiens), sequence (Q969F8 whole entry, looked up): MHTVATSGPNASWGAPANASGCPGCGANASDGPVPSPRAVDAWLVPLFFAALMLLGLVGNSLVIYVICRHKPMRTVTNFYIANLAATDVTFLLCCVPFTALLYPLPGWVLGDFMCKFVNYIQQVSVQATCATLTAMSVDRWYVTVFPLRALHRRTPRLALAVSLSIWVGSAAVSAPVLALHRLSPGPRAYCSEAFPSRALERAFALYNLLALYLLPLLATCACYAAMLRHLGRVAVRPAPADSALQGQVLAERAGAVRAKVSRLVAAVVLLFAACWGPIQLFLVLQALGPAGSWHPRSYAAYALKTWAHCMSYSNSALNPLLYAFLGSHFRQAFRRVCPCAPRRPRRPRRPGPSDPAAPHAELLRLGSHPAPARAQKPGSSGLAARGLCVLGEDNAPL
# 5-hydroxytryptamine receptor 2A (Homo sapiens), sequence (P28223 whole entry, looked up): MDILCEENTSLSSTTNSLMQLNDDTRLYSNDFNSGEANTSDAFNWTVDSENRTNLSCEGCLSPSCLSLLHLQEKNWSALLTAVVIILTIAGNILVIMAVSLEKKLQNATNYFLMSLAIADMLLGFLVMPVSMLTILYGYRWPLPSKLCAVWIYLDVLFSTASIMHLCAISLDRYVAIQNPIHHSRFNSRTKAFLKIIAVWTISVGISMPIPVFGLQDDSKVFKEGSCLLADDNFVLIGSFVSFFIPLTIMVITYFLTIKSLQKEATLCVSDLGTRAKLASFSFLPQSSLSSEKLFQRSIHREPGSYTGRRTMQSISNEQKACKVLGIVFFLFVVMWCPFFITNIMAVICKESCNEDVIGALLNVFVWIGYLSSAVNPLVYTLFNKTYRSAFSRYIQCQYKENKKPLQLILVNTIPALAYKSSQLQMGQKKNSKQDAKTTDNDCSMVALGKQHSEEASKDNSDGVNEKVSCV
# Gonadotropin-releasing hormone receptor (Homo sapiens), sequence (P30968 whole entry, looked up): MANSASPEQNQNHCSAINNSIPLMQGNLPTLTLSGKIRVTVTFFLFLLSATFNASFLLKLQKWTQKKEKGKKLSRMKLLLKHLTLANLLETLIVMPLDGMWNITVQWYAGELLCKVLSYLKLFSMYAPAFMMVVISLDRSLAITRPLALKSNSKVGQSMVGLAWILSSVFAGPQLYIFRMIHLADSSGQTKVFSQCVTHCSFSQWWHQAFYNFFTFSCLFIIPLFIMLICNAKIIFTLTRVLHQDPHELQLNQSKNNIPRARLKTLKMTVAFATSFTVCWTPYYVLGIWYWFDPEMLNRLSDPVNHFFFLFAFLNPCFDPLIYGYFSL
SMILES,Potency [1],Potency [2],Potency [3],Potency [4],Potency [5],Potency [6],Potency [7],Potency [8],Potency [9],Potency [10],Potency [11],Potency [12],Potency [13],Potency [14],Potency [15],Potency [16],Potency [17],Potency [18],Potency [19],Potency [20]
Cc1coc2ccccc2c1=O,inactive,inactive,inactive,inactive,inactive,inactive,inactive,inactive,inactive,inactive,inactive,inactive,inactive,inactive,inactive,inactive,inactive,inactive,inactive,
CCCOC(=O)CCCCC(=O)OCCC,inactive,inactive,inactive,inactive,inactive,inactive,inactive,inactive,inactive,inactive,,inactive,inactive,,inactive,,inactive,inactive,inactive,
O=C1c2ccccc2Cc2ccccc21,inactive,61.6 µM (active),inactive,inactive,inactive,inactive,inactive,inactive,inactive,inactive,,inactive,,inactive,,,inactive,inactive,inactive,
CC1(C)O[C@@H]2C[C@H]3[C@@H]4CCC5=CC(=O)CC[C@]5(C)[C@@]4(F)[C@@H](O)C[C@]3(C)[C@]2(C(=O)CCl)O1,inactive,inactive,inactive,inactive,inactive,inactive,inactive,inactive,inactive,inactive,,,,,inactive,,inactive,inactive,inactive,inactive
CC(=O)c1ccc[nH]1,inactive,inactive,inactive,inactive,inactive,inactive,inactive,inactive,inactive,inactive,inactive,inactive,inactive,inactive,inactive,inactive,inactive,,inactive,inactive
CCNC(=O)/C=C/c1cccc(Br)c1,inactive,inactive,inactive,inactive,inactive,inactive,inactive,inactive,inactive,inactive,,inactive,inactive,inactive,inactive,inactive,inactive,inactive,inactive,inactive
CCC(=O)OCCC(C)CCC=C(C)C (configuration not stated),inactive,inactive,inactive,inactive,inactive,inactive,inactive,inactive,inactive,inactive,inactive,inactive,inactive,inactive,inactive,inactive,inactive,inactive,inactive,

# — PubChem BioAssay (Tox21)
